Hits are enriched below; roughly 15% of the tested compounds scored in any of these assays.
SARS PLpro yeast – inhibitors of SARS-CoV papain-like protease in yeast | Potency, µM (doses to about 32.9 µM), hits mostly activators | 330,000 tested, 0.19% active | S. cerevisiae expressing SARS-CoV PLpro, growth rescue | AID 485353; calls by dose curve; note: nearly all actives have a fitted effect of over 55% in size
HCMV antiviral – human cytomegalovirus inhibition | 410,000 tested, 4.5% active | HFF cells, HCMV-luciferase reporter, 72 h; stronger effect = lower value | activity change, negative = inhibition, % at 57.5 µM; in the data active = activity change below about -60%; inconclusive = no clear call, values can overlap the other calls; inactive = above about -39%
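HFF cells seeded 16 h at 37C, treated with compounds, infected with luciferase-reporter HCMV at MOI 1 PFU/cell; luciferase read at 72 h post infection, normalized to buffer-only and Salinomycin controls.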
Sm TGR inh – S. mansoni TGR enzyme inhibition; Q962Y6; AID 485364; purified TGR, DTNB reduction, TNB absorbance 405 nm; 360,000 tested, 3% active; Potency, µM (titrated, usually from 114 µM), most hits filed as inhibitors; note: nearly all actives have a fitted effect of over 60% in size
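Kinetic colorimetric format: TGR-catalysed, NADPH-driven DTNB reduction monitored via TNB absorbance. Enzyme dispensed at 20 nM; compound exposure 15 min at room temperature before reaction start.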
Pf growth 48h – inhibits P. falciparum growth in the first generation, 48 h | Potency, µM (top dose mostly 28.7 µM), most hits filed as inhibitors | 310,000 tested, 5.9% active | AID 504832 | P. falciparum luciferase growth in erythrocytes, 48 h
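Compounds are pin-transferred into medium, infected erythrocytes (2% hematocrit, 0.1% parasitemia final) are added, and plates sit one parasite generation at 37 C in 5% CO2. Detection reagent is then added and luminescence measured.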
Pf growth 96h – P. falciparum growth inhibition at 96 hour, primary screen for plastid delayed-death inhibitors. P. falciparum luciferase reporter growth, 96 h. Potency, µM (highest dose often 28.7 µM), most hits filed as inhibitors. 320,000 tested, 6.9% active
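Infected RBCs, 2% Hct / 0.05% parasitemia final; luciferase-reporter P. falciparum; cpd 96 h, 37 C, 5% CO2; luciferase detection reagent; luminescence.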
HCV inh – inhibitors of hepatitis C virus infection. Potency, µM (doses to about 41.8 µM), actives largely listed as inhibitors. Huh7.5.1 HCVcc-Cre infection, luciferase reporter, 44 h. 340,000 tested, 3.4% active
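Luciferase read-out (15 sec integration) after a 15 min room-temperature substrate step quantifies HCVcc-Cre infection. Cells, 1,000 per well, had compound added 4 h post-plating, then virus at ~0.5 moi, and were cultured 44 h.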
Hits are given with their value; n = inactive; u = inconclusive; x = no result shown. Unless noted, calls come from the whole dose curve; as a rule, active = well fitted curve in the direction sought with a large enough effect; inconclusive = small, poorly fitted or top-dose-only effect, or another doubt; inactive = no such curve, though single readings can be large; an effect the other way counts as inactive or inconclusive.

SMILES	SARS PLpro yeast	HCMV antiviral	Sm TGR inh	Pf growth 48h	Pf growth 96h	HCV inh
COc1ccc(N2CCN(C(=O)c3cc4c(-c5ccccc5F)nn(C)c4s3)CC2)cc1	x	n	n	x	x	x
CC(C)c1[nH]nc2c1C(c1cccc(OC(=O)N3CCOCC3)c1)C(C#N)=C(N)O2 (centres undefined)	n	n	n	n	12µM	n
Cc1sc2nc(C3CC3)nc(N3CCN(S(=O)(=O)c4ccc(F)cc4)CC3)c2c1C	n	n	n	10µM	n	u
Cc1nn(-c2ccccc2)c2[nH]c(=O)c(CNc3ccc(N4CCOCC4)cc3)cc12	n	n	u	u	n	n
CCCCN(C)CCNC(=O)c1nn(-c2ccc(OC)cc2)c(=O)c2c1c1ccccc1n2C	n	u	n	u	2.6µM	n
COc1ccc(N2CCN(c3ncnc4scc(-c5ccc(C)cc5)c34)CC2)cc1	n	-64	n	u	u	u
Nn1c(SCC(=O)NC2CCS(=O)(=O)C2)nc2scc(-c3ccccc3)c2c1=O (centres undefined)	n	n	n	n	n	n
O=c1[nH]c2ccccc2n1C1CCN(C(c2nnnn2C2CCCCC2)C2CC2)CC1 (centres undefined)	x	n	x	x	x	x
C[C@@H]1CN([C@H](C)CO)C(=O)CCCn2nncc2CO[C@@H]1CN(C)C(=O)Nc1cccc2ccccc12	x	n	x	x	x	x
CC(=O)c1ccccc1NS(=O)(=O)c1cc2c(cc1C)NC(=O)CO2	x	n	n	x	x	x
CNC(=O)C(=O)NCC1OCCN1S(=O)(=O)c1ccc(C)cc1 (centres undefined)	n	n	n	n	n	x
c1ccc(-c2nc(NC3CC3)nc(-n3ccnc3)n2)cc1	n	n	n	13µM	n	2.5µM
CCOc1ccc(NC(=O)Cn2nc(Cc3ccncc3)c3ccccc3c2=O)cc1	x	n	n	x	x	x
Cc1ccccc1OCCSCc1nc2ccccc2[nH]1	n	u	n	u	13µM	u
Cc1nn(C(C)C(=O)NNC(=S)Nc2ccc(Cl)cc2)c(C)c1[N+](=O)[O-] (centres undefined)	n	n	n	n	x	n
Cc1ccc([C@@H]2CC(=O)[C@@H]3CN(S(=O)(=O)c4ccc(C)cc4)[C@H](c4ccccc4F)C[C@@H]3N2S(=O)(=O)c2ccc(C)cc2)cc1	x	n	x	x	x	x
c1cncc(-c2nc(NCCCn3ccnc3)c3ccccc3n2)c1	n	-67.2	n	n	u	u
c1ccc(-n2ccnc2)cc1	n	n	n	n	n	n
O=C(NCCc1ccccn1)c1cc(-c2ccccc2Cl)nc2ccccc12	n	n	n	u	u	n
COC(=O)C1=C(C)N(Cc2ccccc2)C(=NCCCCO)N[C@H]1c1cccc(C(F)(F)F)c1	n	n	n	u	u	u
COc1ccc(S(=O)(=O)c2c(C(=O)c3ccc(C)c(C)c3)cnc3ccc(C)cc23)cc1	x	u	n	x	x	x
Cc1cccc(NC(=O)c2cccc(S(=O)(=O)N(C)C3CCCCC3)c2)n1	x	n	x	x	x	x
O=C(CSc1nc(-c2ccco2)cc(C(F)(F)F)n1)Nc1ccc(C(=O)N2CCCCC2)cc1	n	n	n	x	u	11µM
NC(COCc1ccccc1)c1csc(Nc2nncc3ccccc23)n1 (centres undefined)	x	n	x	x	x	x
COc1cc(CNC(C)C23CC4CC(CC(C4)C2)C3)cc(OC)c1OC (centres undefined)	n	n	n	12µM	u	n
COC(=O)CN(C#N)c1nc(N(C)C)nc(N(C)C)n1	n	n	n	n	4.1µM	n
Oc1ccc(Br)cc1-c1cc(-c2ccco2)[nH]n1	n	n	n	12µM	x	u
CC(C)c1ccc(NC2CCCN(C(=O)c3cccs3)C2)cc1 (centres undefined)	n	u	n	n	n	n
COc1cccc2sc(N(Cc3cccnc3)C(=O)c3ccc4c(c3)OCCO4)nc12	x	u	n	x	x	x
